Shown are actives, neighbours in structure and some others; about 10% of the full set was active somewhere.
Six1-Eya2 inh: Six1/Eya2 interaction inhibition; Q15475+O00167; AlphaScreen GST-Six1/His-Eya2 binding, biochemical; hits give low values; activity change, % (concentration not given with the values); actives 0.56% (n = 360,000); in the data active = activity change below about -65%; inconclusive = mostly about -30% to -63%
Target sequence (O00167 whole entry, looked up): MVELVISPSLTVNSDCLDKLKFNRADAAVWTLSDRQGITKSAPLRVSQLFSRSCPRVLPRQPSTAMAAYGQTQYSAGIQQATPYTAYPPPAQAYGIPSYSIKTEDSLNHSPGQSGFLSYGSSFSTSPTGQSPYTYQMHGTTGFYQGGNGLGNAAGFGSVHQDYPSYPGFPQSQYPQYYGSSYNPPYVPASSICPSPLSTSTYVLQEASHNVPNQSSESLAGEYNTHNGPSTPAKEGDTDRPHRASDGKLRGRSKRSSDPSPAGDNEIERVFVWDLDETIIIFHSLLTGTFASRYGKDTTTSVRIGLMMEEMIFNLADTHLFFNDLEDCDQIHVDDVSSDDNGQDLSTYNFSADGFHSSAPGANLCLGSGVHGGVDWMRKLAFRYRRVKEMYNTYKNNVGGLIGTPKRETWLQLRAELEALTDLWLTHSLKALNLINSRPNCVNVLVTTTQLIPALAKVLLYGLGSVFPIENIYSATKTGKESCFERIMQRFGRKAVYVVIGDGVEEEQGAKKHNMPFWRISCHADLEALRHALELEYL
Target sequence (Q15475 whole entry, looked up): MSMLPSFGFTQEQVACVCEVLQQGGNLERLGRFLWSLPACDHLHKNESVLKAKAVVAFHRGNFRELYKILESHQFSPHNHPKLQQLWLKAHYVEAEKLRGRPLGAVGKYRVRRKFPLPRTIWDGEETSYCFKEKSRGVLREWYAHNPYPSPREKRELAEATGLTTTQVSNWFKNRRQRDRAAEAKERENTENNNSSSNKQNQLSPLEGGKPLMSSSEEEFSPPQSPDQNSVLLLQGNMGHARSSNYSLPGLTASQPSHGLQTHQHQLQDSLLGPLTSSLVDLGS
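GST-Six1 + His-Eya2 (5X stock: 250/500 nM); Tris pH 8.0, 300 mM NaCl, 0.05% BSA, 0.02% Tween 20; GSH donor/Ni acceptor beads; 1 h 37 °C dark; AlphaScreen readout.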
BAZ2B block: blocks human BAZ2B. Q9UIF8. AlphaScreen BAZ2B-H3K14Ac peptide displacement. Potency, µM (highest dose often 114 µM), usual class: inhibitors. actives 4.4% (n = 360,000). AID 504333; note: nearly all actives have a fitted effect of over 60% in size
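Protein-peptide AlphaScreen: BAZ2B 50 nM, b-H3K14Ac 50 nM, 1x PBS pH 7.4 + 0.01% Tween-20. Preincubation 30 min RT; cpd 30 min RT (top 110 uM); beads 20 min RT, light-protected.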
JMJD2A Tudor: blocks the human JMJD2A Tudor domain. O75164. actives 4.4% (n = 390,000). AID 504339. AlphaScreen JMJD2A-Tudor / H3K4me3 peptide binding. Potency, µM (highest dose often 114 µM), usual class: inhibitors; note: nearly all actives have a fitted effect of over 50% in size
G9a block: G9a (human) methyltransferase inhibition. G9a H3K9 monomethylation, AlphaScreen, 2 h. actives 8.8% (n = 350,000). Q96KQ7. Potency, µM (highest dose often 102 µM), actives largely listed as inhibitors; note: nearly all actives have a fitted effect of over 75% in size
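G9a (20 nM) was preincubated 15 min with compound, then reacted 2 h at room temperature with 500 nM biotin-H3K9 peptide and 20 µM SAM. Monomethyl-H3K9 detected by AlphaScreen using anti-H3K9me1 antibody.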
HP1b binding inh: inhibitors of HP1-beta chromodomain binding to methylated histone tails | Potency, µM (highest dose often 114 µM), actives largely listed as inhibitors | P83916 | actives 0.56% (n = 390,000) | AlphaScreen HP1-beta / biotin-H3K9me3 peptide binding; note: nearly all actives have a fitted effect of over 70% in size
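AlphaScreen: HP1-beta (50 nM) preformed 30 min with biotin-H3(1-18)K9me3 peptide (50 nM) in PBS pH 7.4, 0.01% Tween-20. Compound added for 30 min at RT, then streptavidin donor/nickel chelate acceptor beads (10 ug/mL) for 30 min.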
CtBP-E1A blk: CtBP/E1A binding inhibition | actives 0.49% (n = 340,000) | AlphaScreen GST-E1A/His-CtBP binding, 1536-well; hits give low values | activity change, % (concentration not given with the values); in the data active = activity change below about -65%; inconclusive = mostly about -30% to -63%
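Protein mix (5X: 125 nM each GST-E1A, His-CtBP) was incubated with pinned compound 2 h at 37 deg C in dark, in 50 mM Tris pH 8.0 buffer with 300 mM NaCl. Glutathione donor and nickel acceptor beads followed; AlphaScreen signal read after 1 h.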
A number is an active result; i = inactive; ? = inconclusive; nt = no result shown; [ ] = dose if it differs, or a comment. Unless noted, calls come from the whole dose curve; as a rule, active = well fitted inhibition curve with a large enough effect; inconclusive = small, poorly fitted or top-dose-only effect; inactive = no such curve, though single readings can be large or run the other way.

SMILES	Six1-Eya2 inh	BAZ2B block	JMJD2A Tudor	G9a block	HP1b binding inh	CtBP-E1A blk
CN1CCCCCC1=Nc1ccccc1C#N	i	45µM	1.8µM	?	13µM	i
CCOc1ccc2ncc(S(=O)(=O)c3ccccc3)c(N3CCN(c4ccccc4)CC3)c2c1	i	nt	?	nt	i	i
Cc1ccc2c(c1)-c1onc(C(=O)N3CCN(c4cc(Cl)ccc4C)CC3)c1CO2	nt	i	i	i	i	nt
O=C(CCN1N=C(c2ccccc2)CCC1=O)NCCCN1CCOCC1	i	i	i	50µM	i	i
Cc1cccc(Cn2c(=O)n(CC3CCC(C(=O)NC(C)C)CC3)c(=O)c3sccc32)c1 (centres undefined)	nt	i	i	i	i	nt
O=C(O)c1ccccc1SCC(=O)N1CCCCC1	i	i	i	i	i	i
O=C1/C(=C\c2cc(Br)cc(Br)c2O)SC(=S)N1Cc1ccccc1	i	10µM	28µM	i[2.33 µM]	32µM	i
Nc1c(C(=O)Nc2ccccc2Cl)c2ccccn2c1C(=O)c1ccc(Cl)cc1	nt	i	i	i	i	nt
Cc1cccc(N2CCC(N=CN(C)C)=N2)c1	i	i	?	4µM	i	i
COc1cc([N+](=O)[O-])cc(/C=C2/SC(=S)N(Cc3ccccc3)C2=O)c1O	i	14.1µM	17.8µM	10µM	?	nt
C/C(=N\NC1=NCCN1)c1ccc(Cl)cc1	i	i	i	i	i	i
O=C(CC1C(=O)NCCN1Cc1ccc(-c2ccccc2)cc1)NCc1ccccc1 (centres undefined)	i	?	i	?	i	i
O=C(COc1ccccc1F)Nc1ccc2nc(SCC(=O)N3CCc4ccccc43)sc2c1	nt	i	i	i	i	nt
CCCCCOC(=O)CSc1nc2c(c(=O)[nH]c(=O)n2C)n1CCc1ccccc1	i	i	i	12.6µM	i	i
CCOC(=O)c1cc(-c2ccccc2)n(CCC(=O)N2CCN(c3ccc(OC)cc3)CC2)c1C	?	25.1µM	?	?	?	?
COc1ccc(OC)c(C2C(C(=O)c3ccc(C)o3)=C(O)C(=O)N2CCN2CCOCC2)c1 (centres undefined)	i	?	i	i[0.0925 µM]	i	i
CNC(=O)c1ccsc1NC(=O)C1CCCN1S(=O)(=O)c1cccs1 (centres undefined)	i	i	i	i	i	i
COc1ccccc1CCC(=O)N1CCN(C(=O)c2ccccc2)CC1	i	i	i	i	i	i
CC1CCCCN1CC(=O)Nc1ccc(Oc2ccccc2)cc1 (centres undefined)	i	i	i	i	i	i
COC(=O)CCN1CCN(S(=O)(=O)c2ccccc2Br)CC1	i	20µM	0.79µM	3.5µM	?	i
O=C(N/N=C\c1ccc([N+](=O)[O-])o1)C1COc2ccccc2O1 (centres undefined)	i	i	i	56µM	i	i
O=C(Nc1cccc(C(=O)O)c1)Nc1ccccc1Cl	i	i	i	i	i	i
Cc1ccccc1COC(=O)c1cc([N+](=O)[O-])ccc1N1CCOCC1	i	i	?	?	i	i
CC1CCN(C(=O)Cn2cc(SCC(=O)NCc3ccccc3Cl)c3ccccc32)CC1	nt	i	i	i	i	nt
CCOC(=O)C1(Cc2cccc(OC)c2)CCCN(Cc2nccn2CC)C1 (centres undefined)	i	i	i	i	i	i
SMILES	Six1-Eya2 inh	BAZ2B block	JMJD2A Tudor	G9a block	HP1b binding inh	CtBP-E1A blk
CC12CCC(c3c1nc1ccccc1[n+]3[O-])C2(C)C (centres undefined)	i	i	44.7µM	i	i	i
COC(=O)C1=C(C)N(c2cccc(C)c2)C(=O)/C1=C\c1cccs1	i	10µM	?	11µM	?	i
COc1cc(C(=S)N2CCCC2)cc(OC)c1OS(=O)(=O)c1ccc(NC(C)=O)cc1	i	i	?	32µM	?	i
CCOC(=O)c1c(NC(=O)c2noc(C)c2[N+](=O)[O-])sc(C(C)=O)c1C	i	i	i	40µM	i	i
Cc1ccc(NS(=O)(=O)c2cc3c(cc2C)OCC(=O)N3)cc1C	nt	nt	i	nt	nt	nt
Cc1cccc(-c2nc3scc(CCNS(=O)(=O)c4ccc(F)cc4C)n3n2)c1	nt	i	i	i	i	nt
Cn1nc(-c2ccccc2)cc1NC(=O)c1ccc(Cl)cc1	i	i	i	i[12.7 µM]	i	nt
Cc1cccc(C2c3[nH]c4ccccc4c3CCN2C(=O)c2ocnc2C)n1 (centres undefined)	i	79µM	i	32µM	i	i
CCn1c(CNC(=O)c2cccc(C)c2)nnc1SCC(=O)NC1=NCCS1	i	i	i	i	i	i
Cc1ccc(Cl)cc1Nc1nn2c(=O)c3ccc(C(=O)NC(C)c4ccccc4)cc3nc2s1 (centres undefined)	nt	i	i	i	i	nt
CN1CCc2c(sc(NC(=O)CS(=O)(=O)c3ccc(F)cc3)c2C(N)=O)C1	i	i	i	50µM	i	i
N#Cc1nc(COc2ccc(F)cc2)oc1NCCN1CCOCC1	i	?	i	79µM	i	i
CCN(Cc1cc(=O)n2cc(Cl)c(C)c(Cl)c2n1)Cc1nc2ccccc2c(=O)[nH]1	i	nt	i	50µM	i	i
O=C(c1cccc(S(=O)(=O)N2CCN(c3ccccc3)CC2)c1)N1CCCCCCC1	i	i	i	i[0.501 µM]	i	i
Cc1ncc(CO)c(/C=N/N=C/c2ccccc2O)c1O	i	?	?	i	i	i
COc1ccc(C(=O)Nc2nnc(S(=O)(=O)N3CCN(c4ccc(C)cc4)CC3)s2)cc1	nt	i	i	i	i	nt
COc1cc2c(cc1N)-c1ccc(N)cc1C2	i	nt	14µM	nt	?	i
CCN(CC)C(=O)c1sc(NC(=O)C(C)Sc2nc(-c3ccccc3)cc(C(F)(F)F)n2)c(C(=O)OC)c1C (centres undefined)	nt	i	i	3.55µM	i	nt
O=C(Nc1nc2c(F)cc(F)cc2s1)c1ccco1	i	i	i	i	i	i
COc1ccccc1CCC(=O)N1CCN(S(=O)(=O)c2cc(C(F)(F)F)ccc2Cl)CC1	i	i	i	8.91µM	i	nt
COCCNC(=O)c1ccc2c(=O)n(Cc3ccco3)c(SCC(=O)NC3CCCCC3)nc2c1	i	i	i	nt	i	i
COc1ccc(/C=C/C(=O)NC(=S)Nc2ccc(S(=O)(=O)Nc3nccnc3OC)cc2)cc1	i	i	i	?	i	?
Cc1ccc(C)c(OCC(=O)Nc2ccc(N3CCOCC3)cc2N2CCOCC2)c1	i	?	?	?	i	i
O=C(O)CNS(=O)(=O)c1ccc2[nH]c(=O)c(=O)[nH]c2c1	i	i	i	56µM	i	i
COc1cccc2c1C(=O)c1c(O)c3c(c(O)c1C2=O)C[C@](O)(C(C)=O)C[C@H]3O[C@@H]1C[C@@H](N)[C@@H](O)[C@@H](C)O1	i	45µM	?	?	i	i
Cc1cccnc1NC(=O)c1ccc2nc(N)sc2c1	i	i	i	39.8µM	i	i
CSc1ccc(C(=O)C2CCCN(C(=O)c3nn(C)c(=O)c4ccccc34)C2)cc1 (centres undefined)	i	i	i	28µM	?	i
NC(=O)CCCSc1nc2ccccc2[nH]1	i	i	i	i	i	i
Cc1ccc(S(=O)(=O)c2nnn3c2nc(NCc2ccc4c(c2)OCO4)c2sccc23)cc1	nt	i	i	i	i	nt

Bioassay records as filed in PubChem.
